Screening results: PubChem BioAssay, several laboratories
HSV augment = HSV replication enhancement; HSV replication augmentation in cells, fold increase; maximum fold increase; actives 0.005% (n = 220,000); in the data active means maximum fold increase above about 1.5; tested in PC3 cells
Pf gamet viab = kills late stage P. falciparum gametocytes; P. falciparum stage V gametocytes, ATP luminescence, 24 h; actives 0.065% (n = 150,000); inhibition, % at 10.9 µM;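 active means inhibition above the mean plus 3 SD of compounds within the control limits, set per campaign, cut at about 38% in these data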;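 further: 0% = DMSO wells and 100% = medium only without gametocytes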
EP2 mod = modulates human prostaglandin E2 receptor EP2 signaling. P43116. EP2-expressing cells, cAMP HTRF FRET, PGE2 co-stimulation. induction, % at 25 µM. actives 0.83% (n = 260,000);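 active means compounds whose cAMP rise, as percent of the full-agonist control response, exceeds 60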;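 further: rat C6 glioma line stably carrying human EP2 under a CMV promoter; the protocol text gives 20 µM as final concentration; 100% = response of wells given 1 µM PGE2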
Target sequence (P43116 whole entry, looked up): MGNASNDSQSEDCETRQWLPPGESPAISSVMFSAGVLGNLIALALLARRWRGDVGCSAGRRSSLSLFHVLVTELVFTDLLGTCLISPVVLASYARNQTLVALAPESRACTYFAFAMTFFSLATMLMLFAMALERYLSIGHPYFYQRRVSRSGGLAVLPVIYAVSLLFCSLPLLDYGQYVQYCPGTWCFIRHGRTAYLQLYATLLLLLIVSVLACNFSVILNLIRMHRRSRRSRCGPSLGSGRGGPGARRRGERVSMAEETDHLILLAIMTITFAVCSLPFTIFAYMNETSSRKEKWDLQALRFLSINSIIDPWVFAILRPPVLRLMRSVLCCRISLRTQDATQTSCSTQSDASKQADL
PGE2 EP2 inh = EP2 receptor (human) inhibition. P43116. actives 0.52% (n = 260,000). inhibition, % at 25 µM. C6 glioma cells expressing human EP2, cAMP TR-FRET; cells stimulated with saturating PGE2;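 active means percent inhibition above 40 after rounding to a whole number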;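 further: rat C6 glioma host cells with rolipram phosphodiesterase inhibitor present; the protocol text gives 20 µM as final concentration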
Furin inhibitor = human furin inhibition; P09958; purified furin, fluorogenic substrate cleavage; inhibition, % at 20 µM or 30 µM; actives 0.061% (n = 220,000); in the data active means inhibition above about 25%
EP2 confirm = human EP2 receptor cAMP induction, negative in counter-screens. shares compounds with EP2 mod. C6 glioma EP2 cells, cAMP HTRF induction; plus low (about EC15) PGE2 agonist. calls only at 20 µM (by protocol). actives 47% (n = 1,300). AID 1080;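 active means cAMP induction above 50% in the main assay while under 30% in all four parallel counter assays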;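 further: rat C6 glioma cells stably expressing human EP2 receptor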
Numbers without * were called inactive; ! = not active in a repeat. Only some compounds are listed: those with a hit (about 1.4% of all), similar ones and a draw of the others.

Screening Cc1cc(C(=O)Nc2sc(C)c(C)c2C#N)no1 returned HSV augment inactive, EP2 mod -3, PGE2 EP2 inh 4 and Furin inhibitor -8.
`CCN(CC)C(=O)CN(c1cc2c(cc1OC)oc1ccccc12)S(=O)(=O)c1ccc(C)cc1` gave HSV augment inactive, Pf gamet viab 3, EP2 mod 91*, PGE2 EP2 inh 5, Furin inhibitor -6 and EP2 confirm inactive.
For Cc1ccc(O)c(N=Cc2cc(Cc3ccccc3)cc([N+](=O)[O-])c2O)c1 the results were HSV augment inactive, Pf gamet viab -53, EP2 mod 69*, PGE2 EP2 inh 6, Furin inhibitor -14 and EP2 confirm inactive.
`Cc1sc2ncnc(Sc3ccccc3C(=O)O)c2c1C` gave HSV augment inactive, EP2 mod 72*, PGE2 EP2 inh 16, Furin inhibitor -17 and EP2 confirm inactive.
For CCCCn1c(CN2CCN(c3cccc(Cl)c3)CC2)nc2c1c(=O)[nH]c(=O)n2C the results were Pf gamet viab -17, EP2 mod 42, PGE2 EP2 inh 17 and Furin inhibitor -12.
COc1ccc(C(=O)N2N=C(C(C)C)CC2(O)C(F)(F)F)cc1 (centres undefined) was read as EP2 mod 4 and PGE2 EP2 inh 18.
For COc1ccccc1-c1nnc2sc(-c3cc4ccccc4o3)nn12 the results were Pf gamet viab 9, EP2 mod 77*, Furin inhibitor -6 and EP2 confirm active.
For CCOC(=O)c1ccccc1NC1c2ccccc2C(=O)N1c1cc(C)ccn1 (centres undefined) the results were HSV augment inactive, EP2 mod 69*, PGE2 EP2 inh 10, Furin inhibitor -6 and EP2 confirm active.
Screening NCc1c(O)ccc2ccccc12 returned HSV augment inactive, EP2 mod -27, PGE2 EP2 inh 8 and Furin inhibitor -22.
For Cc1cc(Br)c2nc3c(c(C(=O)O)c2c1)CCCCC3 the results were HSV augment inactive, EP2 mod 77*, PGE2 EP2 inh 19, Furin inhibitor -16 and EP2 confirm inactive.
For COC(=O)c1c(-c2ccc(F)cc2)csc1NC(=O)C1CCCO1 (centres undefined) the results were HSV augment inactive, Pf gamet viab -5, EP2 mod 66*, PGE2 EP2 inh 5, Furin inhibitor -23 and EP2 confirm inactive.
Screening N#Cc1c(NC(=O)CSc2n[nH]c(Cc3ccccc3)n2)oc(-c2ccccc2)c1-c1ccccc1 returned HSV augment inactive, Pf gamet viab 4, EP2 mod 77*, PGE2 EP2 inh 6, Furin inhibitor -28 and EP2 confirm inactive.
`CCn1c2ccccc2c2cc([N+](=O)[O-])ccc21` gave HSV augment inactive, Pf gamet viab -7, EP2 mod 77*, PGE2 EP2 inh 4, Furin inhibitor -10 and EP2 confirm active.
Screening Cn1nnnc1SCC1=C(C(=O)O)N2C(=O)C(NC(=O)Cn3nc(C(F)F)cc3C3CC3)C2SC1 (centres undefined) returned HSV augment inactive, Pf gamet viab -13, EP2 mod 31, PGE2 EP2 inh 1 and Furin inhibitor -27.
Screening Cc1cc(C)cc(-n2c(=O)c3sccc3n(CC(=O)NCc3ccco3)c2=O)c1 returned HSV augment inactive, Pf gamet viab 14, EP2 mod 13, PGE2 EP2 inh 3 and Furin inhibitor -31.
`CCOC(=O)c1c(C2COc3ccccc3O2)csc1NC(=O)c1ccccc1` (centres undefined) gave HSV augment inactive, Pf gamet viab 1, EP2 mod 32, PGE2 EP2 inh 5 and Furin inhibitor -28.
Screening CC[C@H](C)C(=O)O[C@H]1C[C@@H](C)C=C2C=C[C@H](C)[C@H](CC[C@@H]3C[C@@H](O)CC(=O)O3)[C@H]21 returned HSV augment inactive, EP2 mod 33, PGE2 EP2 inh 10, Furin inhibitor -8 and EP2 confirm inactive.
For Cc1ccc(N(C(=O)c2snc(C(N)=O)c2N)C(C(=O)NCCC(C)C)c2ccco2)cc1 (centres undefined) the results were HSV augment inactive, Pf gamet viab 0, EP2 mod 78*, PGE2 EP2 inh 6, Furin inhibitor -27 and EP2 confirm inactive.
`COc1ccc(N2CC(C(=O)Nc3ccc(S(=O)(=O)N4CCOCC4)cc3)CC2=O)cc1` (centres undefined) gave HSV augment inactive, EP2 mod -7, PGE2 EP2 inh 9 and Furin inhibitor -8.
`Cc1cccc(-c2csc(N)c2C(=O)OC(C)C)c1` gave HSV augment inactive, EP2 mod 96*, PGE2 EP2 inh 9, Furin inhibitor -19 and EP2 confirm active.
Screening Cc1ccc(-n2c(C3CC3c3ccc(Cl)cc3)n[nH]c2=S)cc1 (centres undefined) returned HSV augment inactive, EP2 mod 48, PGE2 EP2 inh 3 and Furin inhibitor -16.
`NS(=O)(=O)c1cc2c(cc1Cl)NC(c1ccccc1)NS2(=O)=O` (centres undefined) gave EP2 mod 12 and PGE2 EP2 inh 9.
`N#Cc1c(-c2cccc(Cl)c2)[nH]c(=S)[nH]c1=O` gave HSV augment inactive, Pf gamet viab -4, EP2 mod -12, PGE2 EP2 inh 6 and Furin inhibitor -2.
For Nc1nc(N)nc(-c2ccccc2-c2nc(N)nc(N)n2)n1 the results were HSV augment inactive, EP2 mod -20, PGE2 EP2 inh 2 and Furin inhibitor -9.
CCC1S/C(=N/N=C/c2ccco2)N(Cc2ccc(F)cc2)C1=O (centres undefined) was read as HSV augment inactive, Pf gamet viab 2, EP2 mod 10, PGE2 EP2 inh 10 and Furin inhibitor -24.
Screening CCCC(=O)C1=C(O)C(C(=O)OC)C(C)(C)CC1=Nc1cccc2ccccc12 (centres undefined) returned HSV augment inactive, EP2 mod 78*, PGE2 EP2 inh 12, Furin inhibitor -11 and EP2 confirm active.
`CCN(CC)P(=O)(Nc1ccccc1Br)c1ccc(N(C)C)cc1NC(=O)c1ccco1` (centres undefined) gave HSV augment inactive, Pf gamet viab -38, EP2 mod 66*, PGE2 EP2 inh 5, Furin inhibitor -19 and EP2 confirm inactive.
Screening Cc1ccc2nc(/C(C#N)=C/c3ccc(O)c(O)c3)[nH]c2c1 returned Pf gamet viab -6.
Screening O=C(c1ccc(Cl)cc1)c1oc2ccccc2c1CS(=O)c1ccc(Cl)cc1 (centres undefined) returned HSV augment inactive, Pf gamet viab -6, EP2 mod 73*, PGE2 EP2 inh 9, Furin inhibitor -4 and EP2 confirm active.
Screening O=C(Nc1cccc(Cl)c1N1CCCCC1)c1ccc2c(c1)OCCO2 returned HSV augment inactive, EP2 mod 74*, PGE2 EP2 inh 5, Furin inhibitor -1 and EP2 confirm inactive.
`Cc1ccc(C)n1-n1c(C)nc2scc(-c3cccs3)c2c1=O` gave HSV augment inactive, EP2 mod 55, PGE2 EP2 inh 2, Furin inhibitor -18 and EP2 confirm inactive.
